# Reference: the supplement of paper PMC10338343
# ± gives the standard deviation. Over roughly 3,700 sequences, “pre-steady-state target cleavage rate” has its median near 0.02; the highest 2% begin near 0.23. The full list was thinned out, with the highest values kept by preference.
# Tested on: MILI (PIWIL2) piRISC loaded with Kctd7 piRNA (26 nt)
# Assay: pre-steady-state target cleavage rate (min^-1); MIWI and MILI are mouse PIWI proteins and EfPiwi is from a freshwater sponge; tags in brackets are library labels; higher = faster piRNA-guided slicing of the target
# Details: guide: Kctd7 piRNA 5'p-UGUUAAUCUCUCAGAGAAGGUGACAG; auxiliary factor: 500 nM mouse GTSF1
# Method: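 Cleave-'n-Seq: a library of target RNAs (target site embedded in constant flanks, ACAGCATTCCGCGTTAGTGATATCCG... 5' flank; DNA-blocked outside the site) at 0.1 nM was incubated with 1 nM active mouse MILI or MIWI piRISC (synthetic 5'-monophosphorylated piRNA guide) with or without 500 nM mouse GTSF1 at 33 °C for 1 min to 16 h. Uncleaved targets were sequenced and normalised to non-target controls, and the pooled three trials were fitted to a burst-and-steady-state model to give the pre-steady-state cleavage rate (min^-1; k3 is constrained to at most 1e-4). Sequence is the target site only; target names encode pairing extent (gX:gY) and contiguous / 1-mismatch / 2-mismatch / bulge geometry. Fits with R² ≤ 0 are excluded.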
row,Sequence,pre-steady-state target cleavage rate
1,UAGUGAGUCACCUUCACUGACAGAUUAACA,0.0411 ± 0.013
2,UAGUGAGUCACCUUCUCUGAGAGAUUAACCA,0.219 ± 0.017
3,UAGUGACUCACCUUCUCUGAGGGAUUAACA,0.0864 ± 0.011
4,UAGUCUGUCAACCUUCUCUGAGAGAUUAACA,0.0716 ± 0.011
5,UAGUGACACACCUUCUCUGAGAGAUUCACA,0.258 ± 0.057
6,UAGUGAGUCACCUUCUCUGAGAGAUUAAGA,0.219 ± 0.035
7,UAGUGUGUCACCUUCUCUGAGAGAUGUAACA,0.159 ± 0.029
8,UAGUGUGUCACCUUCUCUGAGAGAUUCAACA,0.219 ± 0.038
9,UAGUGAGUCACCUACUCUGAGAGAUUUACA,0.164 ± 0.053
10,UAGUGUGUCACCUGCUCUGAGAGAUUAACA,0.157 ± 0.012
11,UAGUGAGUCACCUUCUCUGAGAGAAUUAACA,0.318 ± 0.059
12,UAGUCUGUCACCUUCUCUGAGAGGAUUAACA,0.174 ± 0.019
13,UAGUGACACACCUUCUGAGAGAGAUUAUGA,0.0134 ± 0.0078
14,UAGUGACUCACCUUCUCGAGAGAUUAACA,0.02 ± 0.0065
15,UAGUGUGUCACCUUGCUCUGAGAGAUUAACA,0.248 ± 0.061
16,UAGUGAGUCACCUUCUCUGAGAAAUUAACA,0.132 ± 0.027
17,UAGUGUGUGACCUUGUCUGAGAGAUUAACA,0.0744 ± 0.014
18,UAGUGUGUCACCUUCUCUGAGAGAUAUUCA,0.143 ± 0.047
19,UAGUGACAGAACCUUCUCUGAGAGAUUAACA,0.0771 ± 0.01
20,UAGUGAGUCACCUUCUCUGAGAGAGUAACA,0.239 ± 0.063
21,UAGUGGGUCACCUUCUCUGAGAGAUUAACA,0.175 ± 0.01

row,Sequence,pre-steady-state target cleavage rate
1,UAGUGUGUCAGGUUCUCUGAGAGAUUAUGA,0.00789 ± 0.0035
2,UAGUGAGUCACCUUCUCUGAGAGAUAACA,0.107 ± 0.038
3,UAGUCUGUCACCUUCUCUGAGAGAUCUAACA,0.258 ± 0.054
4,UAGUCUGUCACCUUCUCUGAGAGAUCAACA,0.114 ± 0.018
5,UAGUGAGUCACCUUCUCUGAGAGAUUAUCA,0.197 ± 0.037
6,UAGUGACAGACCUUCUCUGUGAGAUAAACA,0.0102 ± 0.0046
7,UAGUGUGUCACCUUCUCUGAGAGAUUCACA,0.239 ± 0.049
8,UAGUGUGUCACCUUCUCUGAGAGCAUUAACA,0.17 ± 0.022
9,UAGUGAGUCACCUUCCUCUGAGAGAUUAACA,0.148 ± 0.019
10,UAGUGUCAGACCUUCUCUGAGAGAUUAACA,0.108 ± 0.012
11,UAGUGACUCACCUUCUCUGAGAGAUUAAA,0.13 ± 0.031
12,UAGUCAGUCACCUUCUCUGAGAGUUUAACA,0.261 ± 0.041
13,UAGUCUGUCACCUUCUCUGAGAGAUUUUGA,0.0133 ± 0.0061
14,UAGUGACACACCUUCUCUCUGAGAUUAACA,0.00653 ± 0.0037
15,UAGUCUGUCACCUUCUCCGAGAGAUUAACA,0.21 ± 0.038
16,UAGUCUGUCACCUUCUCUGAGAAUUAACA,0.0747 ± 0.031
17,UAGUGUGUCACCUUCUCUGAGAGAUUACCA,0.197 ± 0.037
18,UAGUCUGUCACCUUCAUCUGAGAGAUUAACA,0.204 ± 0.052
19,UAGUGACAGUCCUUCUCAGAGAGAUUUACA,0.0138 ± 0.0054
20,UAGUGAGUCACCUUCUCUGAGAGUUUAACA,0.277 ± 0.061
21,UAGUGUGUCACCUUCUCUGAGAGAUUAAGA,0.145 ± 0.036
